Assay results taken from PubChem BioAssay (NCI).
Compounds without any hit were thinned out: in the full panel of roughly 79,000, 15% have a hit. A number with no mark means an inactive call. Calls of active or inactive are those of the source. No stated cut-off is given here; in the data, active means growth inhibition above about 70%; inactive means the rest.

How the values were obtained:
[1] = NCI Yeast Anticancer Drug Screen. Data for the rad50 strain (AID 155);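 further: 0% = growth of vehicle-only cultures of the same strain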; details: S. cerevisiae rad50 strain growth inhibition; at 50.0 µM; stronger effect = higher value
In short: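 Compounds were tested on a yeast strain with an engineered DNA damage repair alteration; the reported value is growth inhibition normalised to vehicle treatment.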

[2] = NCI Yeast Anticancer Drug Screen. Data for the mec2-1 strain (AID 157); details: S. cerevisiae mec2-1 strain, at 50.0 µM, stronger effect = higher value
In short: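 Test agents were screened against the mec2-1 yeast strain, with defined DNA repair or cell cycle alteration. Growth was scored as inhibition against vehicle-only controls.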

[3] = NCI Yeast Anticancer Drug Screen. Data for the sgs1 mgt1 strain (AID 161);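 further: 0% = growth of cultures given vehicle only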; details: S. cerevisiae sgs1 mgt1 strain, at 50.0 µM, stronger effect = higher value
In short: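 Read-out: growth inhibition vs vehicle controls. Cells: mutant yeast strain deficient in DNA damage repair.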

[4] = NCI Yeast Anticancer Drug Screen. Data for the cln2 rad14 strain (AID 165);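 further: 0% = growth equal to vehicle treated cultures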; details: S. cerevisiae cln2 rad14 strain, at 50.0 µM, stronger effect = higher value
In short: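 Growth of compound-exposed yeast (cln2 rad14 genotype) measured and expressed as inhibition relative to vehicle.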

[5] = NCI Yeast Anticancer Drug Screen. Data for the bub3 strain (AID 167); details: S. cerevisiae bub3 mutant strain, at 50.0 µM, stronger effect = higher value
In short: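 Growth of a checkpoint-deficient yeast mutant is measured after compound exposure. Values represent inhibition relative to vehicle.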

[6] = NCI Yeast Anticancer Drug Screen. Data for the mlh1 rad18 strain (AID 175); details: S. cerevisiae mlh1 rad18 strain growth inhibition; at 50.0 µM; stronger effect = higher value
In short: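 In this whole-cell yeast screen, a strain with altered DNA damage repair is challenged with compound, and its growth is measured against matched vehicle-treated controls.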

Row | SMILES | growth inhibition [1] | growth inhibition [2] | growth inhibition [3] | growth inhibition [4] | growth inhibition [5] | growth inhibition [6]
1 | O=C(O)c1cc(I)ccc1O | -6.65% | -0.3% | -1.25% | -33.8% | -12.7% | 
2 | Nc1c(Br)cc(O)c2c1C(=O)c1ccccc1C2=O | -11.6% | -3.5% | 8.55% | 7% | 26.9% | 
3 | CCOS(=O)(=O)c1ccc([N+](=O)[O-])cc1 | 7.35% | 5.95% | 4.5% | 5.15% | 5.2% | 
4 | Cc1ccc(C)c(CCO)c1 | -22.1% | -38.5% | -30.5% | -2.9% | -21.4% | 
5 | CCNC(=O)Oc1ccc[nH]c1=O | -7.65% | -10.8% | -1.1% | -15.9% | -2.2% | 
6 | CC(=O)Nc1ccc(/C=C2\SC(=S)N(/C=C(\C(C)=O)C(N)=O)C2=O)cc1 | -52% | -7.4% | -37.6% | -0.8% | -5% | -11.2%
7 | Oc1cccnc1CN1CCCC1 | 1.15% | -12.8% | 2.3% | 1.7% | -5.8% | 
8 | CCN(CC)CCCC(C)NC(=S)N/N=C(\C)c1ccccn1 (stereo not given) | 60.6% | 47.6% | 41% | 11.2% | 29.1% | 42.7%
9 | O=C(NCc1ccccc1)c1cccc([N+](=O)[O-])c1 | 5.05% | 18.1% | 19.9% | -47% | 22.9% | 
10 | O=C(O)c1ccc([N+](=O)[O-])cc1S(=O)(=O)O | -21.6% | -6.8% | -24.3% | -22.9% | -8.4% | -4.55%
11 | CCN(C(=O)Nc1ccccc1Cl)c1ccccc1 | 8.75% | 13.1% | 8.8% | 2.95% | 7.8% | 11.6%
12 | CCOC(=O)/C(C#N)=C\c1c[nH]c2ccccc12 | 54.5% | 23.9% | 46.3% | -1.2% | 57.7% | 59.2%
13 | Nc1ncnc(Nc2ccc(C(F)(F)F)cc2)n1 | 44% | 8.35% | 1.35% | 13.2% |  | 
14 | CC1(C)C2CCC1(C)C1(C2)OCCS1 (stereo not given) | 24.8% | -5.25% | 1% | 11.2% | 1.05% | 
15 | CC(=O)Nc1ccc(C(=O)c2ccc(S(=O)(=O)Nc3ccccc3)cc2)cc1 | 6.5% | -9.15% | 5.55% | 16.9% | 6.05% | 
16 | CC(C)NC(=O)OCc1c(COC(=O)NC(C)C)c(-c2ccc(Cl)cc2)n2c1CCC2 | -29.6% | -23.7% | -26.1% | 9.25% | -6.75% | -24.4%
17 | Cc1ccc2[nH]c3ccccc3c2c1 | 26.1% | 14.6% | 22.9% | -14.8% | 15% | 31.1%
18 | O=C(O)c1ccccc1Cc1ccc2c(c1)CCCC2 | 17.4% | 12.2% | -4.6% | -28.9% | 25.7% | 
19 | Cc1ccc2nc(-c3ccc(N=Cc4ccccc4O)cc3)sc2c1 | 17.7% | 12.9% | 6.5% | -6% | 27.9% | 
20 | CCCC(OC(C)=O)c1ccc2c(c1)OCO2 (stereo not given) | 26.4% | 27.5% | 17.3% | -12% | 20.9% | 
21 | Cc1ccc([N+](=O)[O-])c(C)n1 | 19.1% | -23.1% | 6.2% | 27.1% | -4.4% | 
22 | NC(=S)N/N=C/c1ccc(Cl)cc1 | 47.5% | 23.8% | 41.5% | 13.4% | 22.9% | 

Row | SMILES | growth inhibition [1] | growth inhibition [2] | growth inhibition [3] | growth inhibition [4] | growth inhibition [5] | growth inhibition [6]
23 | CCOC(=O)N[C@H]1CCc2cc(OC)c(OC)c(OC)c2-c2ccc(SC)c(=O)cc21 | 33.5% | -16.5% | 16.2% | 5.1% | 1.35% | 
24 | Cn1c(=O)[nH]c2ccccc2c1=O | -1% | 4.5% | -2.1% | 0.7% | 6.85% | 5.05%
25 | OCCOc1ccc(-c2cc(-c3ccccn3)nc(-c3ccccn3)c2)cc1 | 57.6% | 46.3% | 43% | 44.5% | 46.7% | 77.4% (active)
26 | CCCCCCCCCc1ccc(OC(C)=O)cc1 | 99.3% (active) | 97.2% (active) | 42.2% | 98% (active) | 94.2% (active) | 
27 | CCCCc1ccc2nc(NC(=O)OC)[nH]c2c1 | -4.25% | 21.5% | 13.6% | 28.8% | 21.5% | 
28 | Nc1nnc2cc(F)ccc2n1 | -18% | -9.75% | -5.9% | 21.8% | 11.7% | 
29 | CCOC(=O)CNC(=O)Sc1ccc(C(C)(C)C)cc1 | 88.2% (active) | 88.2% (active) | 84.2% (active) | 70.2% (active) | 76.7% (active) | 
30 | Cn1c(=O)c2[nH]c(CC(=O)O)nc2n(C)c1=O | 29.5% | 11% | 33.8% | 22.8% | 0.85% | 
31 | CCOC(=O)c1ccc(NC(=O)Nc2nccs2)cc1 | -2.95% | -10.8% | 29.4% | 11.2% | -12.4% | 
32 | c1ccc2c(NCCCN3CCN(CCCNc4c5ccccc5nc5ccccc45)CC3)c3ccccc3nc2c1 | 23.9% | 4.6% | 11.1% | -0.25% | 22.2% | 
33 | CCC1CCC(C)NC1 (stereo not given) | 26.4% | 2.75% | 17.2% | 23.6% | -7.05% | 
34 | ClCC(Cl)C1CCC(Cl)C(Cl)C1 (stereo not given) | 10.5% | 6.1% | -7.85% | -3.9% | 8.65% | 
35 | CCOC(=O)C(CCC#N)(CCC#N)C(=O)OCC | 39.5% | 9.8% | -2.2% | -21.3% | 12.6% | 
36 | C/C(=N\Nc1ccc([N+](=O)[O-])cc1[N+](=O)[O-])c1ccc(Br)cc1 | -8.7% | -2.2% | 2.35% | -12.8% | 8.7% | 
37 | CC(=O)NCNC(C)=O | -4.1% | 5.4% | 3.75% | -75.1% | 7.8% | 
38 | C=C1C(=O)C2CCC1C2 (stereo not given) | 32.4% | -24.6% | 23.8% | -3.2% | 7.8% | 8.25%
39 | CSCC[C@@H]1C(=O)N(C)[C@H](C(C)(C)C)N1C(=O)c1ccccc1 | -0.9% | -12.4% | -7.05% | 0.6% | 44.7% | -13.4%
40 | Cc1[nH]nc(C(N)=O)c1[N+](=O)[O-] | -0.75% | 4.95% | 20.2% | -36.8% | -6.7% | 0.35%
41 | CC1(C)CCC(C)(C)NC(=S)N1 | 13.3% | -8.35% | 21.2% | 1.9% | 13.5% | 11.1%
42 | OCCNc1ccccc1 | 31.9% | 11.4% | 2.75% | 11.1% | 6.3% | 9.7%
43 | CCNCC(C)(C)O | 7.7% | -3.8% | 5.5% | 8.35% | -0.5% | 27.8%
44 | Cc1ccc(N2C(=O)c3cccc4c(N)c(S(=O)(=O)O)cc(c34)C2=O)cc1 | -33.5% | -18.2% | -24.7% | -6.8% | -13.7% | -28.4%
